The nature of experiment [1]: NCI Yeast Anticancer Drug Screen. Data for the rad50 strain (AID 155).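 Note: 0% = growth of vehicle-only cultures of the same strain.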 Conditions: S. cerevisiae rad50 strain growth inhibition; at 50.0 µM; stronger effect = higher value. A digest of the protocol:
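Yeast carrying a defined DNA repair defect were exposed to test compounds, and growth was compared with vehicle-treated controls to give percent inhibition.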

The nature of experiment [2]: NCI Yeast Anticancer Drug Screen. Data for the mec2-1 strain (AID 157). Conditions: S. cerevisiae mec2-1 strain, at 50.0 µM, stronger effect = higher value. A digest of the protocol: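 Cells of the genetically defined mec2-1 yeast strain are incubated with test compound. Inhibition of growth is calculated against vehicle-treated controls.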
Experiment [3] can be described thus: NCI Yeast Anticancer Drug Screen. Data for the sgs1 mgt1 strain (AID 161).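 Note: 0% = growth of cultures given vehicle only.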 The following applies: S. cerevisiae sgs1 mgt1 strain, at 50.0 µM, stronger effect = higher value. An outline of the steps:
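Mutant yeast exposed to compound; growth scored against vehicle-only wells.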

The nature of experiment [4]: NCI Yeast Anticancer Drug Screen. Data for the cln2 rad14 strain (AID 165).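 Note: 0% = growth equal to vehicle treated cultures.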 The following applies: S. cerevisiae cln2 rad14 strain, at 50.0 µM, stronger effect = higher value. A digest of the protocol: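 The screen exposed genetically defined yeast (cln2 rad14) to test compounds and scored growth inhibition relative to vehicle-treated controls.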
A short description of experiment [5]: NCI Yeast Anticancer Drug Screen. Data for the bub3 strain (AID 167). Conditions: S. cerevisiae bub3 mutant strain, at 50.0 µM, stronger effect = higher value. A digest of the protocol: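 Compounds were applied to a genetically altered yeast strain carrying a cell-cycle control defect. Growth inhibition was scored against vehicle-treated controls.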
The nature of experiment [6]: NCI Yeast Anticancer Drug Screen. Data for the mlh1 rad18 strain (AID 175). Conditions: S. cerevisiae mlh1 rad18 strain growth inhibition; at 50.0 µM; stronger effect = higher value. An outline of the steps: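 Compound-treated yeast growth, normalised to vehicle controls. Strain bears defined DNA repair mutations.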

Compounds without any hit were thinned out: in the full panel of roughly 79,000, 15% have a hit. Unmarked numbers belong to inactive results. Activity calls are given as the source filed them. Cut-off read from the data, not from the text of the source: active = growth inhibition above about 70%; inactive = the rest.

Take `NNN1CCN(N)CC1`: the growth inhibition is 11.1% in experiment [1]; -12.2% in experiment [2]; 6.35% in experiment [3]; -8.35% in experiment [4]; 17.1% in experiment [5]; 4.35% in experiment [6].
On to `CC(C)=CC1C(C(=O)OCc2cc3c(cc2Cl)OCO3)C1(C)C` (centres undefined), for which the growth inhibition in experiment [1] is 8.65%; in experiment [2] it was 12.1%; in experiment [3], -15.2%; in experiment [4] it was -48.9%; in experiment [5] it was 14.9%; in experiment [6] it was -3.9%.
On to `CC(C)=C=CP(=O)(O)c1ccccc1`, for which the growth inhibition is -25.1% in experiment [1]; -24.1% in experiment [2]; -15.7% in experiment [3]; 31.9% in experiment [4]; -14.3% in experiment [5]; 4.45% in experiment [6].
With `[C-]#[O+].[C-]#[O+].[C-]#[O+].[C-]#[O+].[C-]#[O+].[C-]#[O+].[C-]#[O+].[C-]#[O+].[C-]#[O+].[CH2-]C.[Co].[Co].[Co]`, the growth inhibition was 25.6% in experiment [1]; 9.9% in experiment [2]; 19.1% in experiment [3]; -2.3% in experiment [4]; 24.2% in experiment [5]; 33.8% in experiment [6].
With `CCN1C(=O)CC(=O)N(CC)C1=S`, the growth inhibition in experiment [1] was 24.4%; in experiment [2], -12.4%; in experiment [3], -8.55%; in experiment [4], 12.2%; in experiment [5] it was 8.45%; in experiment [6], 21.2%.
As for `Nc1ccc(C(=O)N/N=C/c2ccc(N(CCBr)CCBr)cc2)cc1`, the growth inhibition in experiment [1] is 42.9%; in experiment [2], 22.4%; in experiment [3] it was 25.5%; in experiment [4] it was 1.95%; in experiment [5], 5.3%; in experiment [6], 54.2%.
Regarding `[NH-]C(CCC(N)=O)C(=O)O.[NH-]C(CCC(N)=O)C(=O)O.[Pd+2]` (centres undefined), the growth inhibition was -14.6% in experiment [1]; -3.2% in experiment [2]; -7.55% in experiment [3]; -71.6% in experiment [4]; -1.1% in experiment [5]; -8.1% in experiment [6].
In the case of `CC(=O)OC(C)(C)/C=C/C(=O)[C@](C)(O)[C@H]1[C@H](O)C[C@@]2(C)[C@@H]3CC=C4[C@@H](C=C(O)C(=O)C4(C)C)[C@]3(C)C(=O)C[C@]12C`, the growth inhibition in experiment [1] is -4.6%; in experiment [2] it was -36.5%; in experiment [3], -14.6%; in experiment [4], -10.8%; in experiment [5], -15.7%; in experiment [6], -16.1%.
Regarding `Nc1nc(=S)nc(N)[nH]1`, the growth inhibition was 21.6% in experiment [1]; 11.2% in experiment [2]; -7.9% in experiment [3]; -18.5% in experiment [4]; 14.6% in experiment [5]; -2.5% in experiment [6].
`CCOC(=O)C1C(c2ccco2)C2(C#N)C(=N)OC1(C)C2(C#N)C#N` (centres undefined): the growth inhibition in experiment [1] was 3.45%; in experiment [2], 12.3%; in experiment [3], -39.5%; in experiment [4], -0.9%; in experiment [5], -36.8%; in experiment [6], -52%.
Consider `FC1(F)[Se]C2C3CCC(C3)C2C1(F)F` (centres undefined), for which the growth inhibition in experiment [1] was -30.9%; in experiment [2], -11.6%; in experiment [3] it was -3.6%; in experiment [4], -16.1%; in experiment [5], -0.15%; in experiment [6], -40.7%.
`[Cl][Ni][Cl].[NH-]CCN1CC1.[NH-]CCN1CC1`: the growth inhibition in experiment [1] was -9.75%; in experiment [2], 19.4%; in experiment [3], 19.4%; in experiment [4] it was -26.4%; in experiment [5], -4.55%; in experiment [6], -5.75%.
`Clc1ccc(N=P(c2ccccc2)(c2ccccc2)c2ccccc2)cc1.[Cl][Cd][Cl]`: the growth inhibition is 95% (active) in experiment [1]; 71% (active) in experiment [2]; 81.8% (active) in experiment [3]; 75.9% (active) in experiment [4]; 64.2% in experiment [5]; 69% in experiment [6].
`Cc1ccc2c(c1)Cc1ccccc1-2`: the growth inhibition was 22.9% in experiment [1]; -17.2% in experiment [2]; 16.9% in experiment [3]; 23.7% in experiment [4]; 10.2% in experiment [5]; 34.9% in experiment [6].
As for `CSCCC(NC(=O)C(Cc1ccccc1)NC(=O)CNC(=O)CNC(=O)C(N)Cc1ccc(O)cc1)C(=O)O` (centres undefined), the growth inhibition in experiment [1] was 12.4%; in experiment [2], 2.2%; in experiment [3] it was -6.45%; in experiment [4], 26.2%; in experiment [5], 14.4%; in experiment [6], 16.2%.
With `O=C(CC(=O)C(F)(F)F)c1cccs1.O=C(CC(=O)C(F)(F)F)c1cccs1.O=C(CC(=O)C(F)(F)F)c1cccs1.[Tb]`, the growth inhibition in experiment [1] was -5%; in experiment [2], 20.6%; in experiment [3] it was 24.6%; in experiment [4], -27.5%; in experiment [5] it was -1.5%; in experiment [6], 28.2%.
Take `CCCCCCCCCCCCCCCC[As](=O)(O)CCCCCCCCCCCCCCCC`: the growth inhibition in experiment [1] is -6.35%; in experiment [2] it was 13.7%; in experiment [3] it was -17.8%; in experiment [4] it was 4.25%; in experiment [5], 7.2%; in experiment [6] it was 8.55%.
`NC1CCCC[C@H]1N.N[C@@H]1CCCC[C@@H]1N.O=C(P(=O)([O-])[O-])P(=O)([O-])[O-].[Pt+4].[Pt+4]`: the growth inhibition was 20.2% in experiment [1]; 3.85% in experiment [2]; -13.7% in experiment [3]; 2.7% in experiment [4]; -6.6% in experiment [5]; 10.3% in experiment [6].
`CCc1cc[c]([Sb](=[O])([OH])[OH])cc1`: the growth inhibition in experiment [1] was 3.5%; in experiment [2] it was -7.15%; in experiment [3] it was 9.1%; in experiment [4], 22.5%; in experiment [5], 4.1%; in experiment [6] it was 3.2%.
